Screening data from PubChem BioAssay.
HP1b binding inh – HP1-beta chromodomain-methylated histone interaction inhibition; P83916; 390,000 compounds, 0.56% hits; AID 540317; AlphaScreen HP1-beta / biotin-H3K9me3 peptide binding; Potency, µM (titrated, usually from 114 µM), for the others: at the top dose activity change, negative = inhibition, actives largely listed as inhibitors; further: potency means the concentration at half of the fitted maximal effect; nearly all actives have a fitted effect of over 70% in size
Target sequence (P83916 whole entry, looked up): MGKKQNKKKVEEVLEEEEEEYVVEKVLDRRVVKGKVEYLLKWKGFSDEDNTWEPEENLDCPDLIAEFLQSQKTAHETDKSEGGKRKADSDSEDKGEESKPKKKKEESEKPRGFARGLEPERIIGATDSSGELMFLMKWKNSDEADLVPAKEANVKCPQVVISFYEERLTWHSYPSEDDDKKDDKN
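AlphaScreen: HP1-beta (50 nM) preformed 30 min with biotin-H3(1-18)K9me3 peptide (50 nM) in PBS pH 7.4, 0.01% Tween-20. Compound added for 30 min at RT, then streptavidin donor/nickel chelate acceptor beads (10 ug/mL) for 30 min.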
PI5P4Ka inh – blocks human PI5P4K alpha kinase activity | 330,000 compounds, 1.2% hits | max response, % | PI5P4Kalpha enzyme, ADP-Glo luminescence, 60 min; stronger effect = lower value | P48426; active means max response of -50% or lower; inconclusive means between -30% and -50%; inactive means -30% or higher; further: value at the top dose of about 77 µM; on the % scale 0 is the no-effect control and ±100 the full control effect
Target sequence (P48426 whole entry, looked up): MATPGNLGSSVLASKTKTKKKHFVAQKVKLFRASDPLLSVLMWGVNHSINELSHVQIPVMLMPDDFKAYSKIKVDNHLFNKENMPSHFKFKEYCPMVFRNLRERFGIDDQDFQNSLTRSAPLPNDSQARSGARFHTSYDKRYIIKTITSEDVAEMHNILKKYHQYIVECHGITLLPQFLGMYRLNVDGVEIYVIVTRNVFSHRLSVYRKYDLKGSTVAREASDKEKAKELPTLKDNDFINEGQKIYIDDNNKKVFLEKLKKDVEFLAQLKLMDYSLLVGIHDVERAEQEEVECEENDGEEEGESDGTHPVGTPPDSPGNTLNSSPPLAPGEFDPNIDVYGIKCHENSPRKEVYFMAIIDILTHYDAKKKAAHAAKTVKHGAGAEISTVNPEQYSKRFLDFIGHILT
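Reactions run in 0.038 M HEPES pH 7.4, 0.28 mM EGTA, 0.1% CHAPS and 5% DMSO, with PI5P4Kalpha, substrate, compound and 5 microM ATP final, one hour at room temperature. Readout is ADP-Glo luminescence.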
BAZ2B inh – BAZ2B (human) inhibition; Q9UIF8; AlphaScreen BAZ2B-H3K14Ac peptide displacement; Potency, µM (highest dose often 114 µM), inactives show top-dose activity change, negative = inhibition, most hits filed as inhibitors; 360,000 compounds, 4.4% hits; further: potency means the concentration at half of the fitted maximal effect; on the % scale 0 is the no-effect control and ±100 the full control effect; nearly all actives have a fitted effect of over 60% in size
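BAZ2B (50 nM) with biotin-H3(5-23)K14Ac peptide (50 nM) in PBS pH 7.4, 0.01% Tween-20, preformed 30 min, then compound 30 min at room temperature; top concentration 110uM. AlphaScreen streptavidin donor/nickel chelate acceptor beads (10 ug/mL final), 20 min dark, signal read.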
JMJD2A Tudor – inhibitors of human JMJD2A Tudor domain. O75164. AlphaScreen JMJD2A-Tudor / H3K4me3 peptide binding. Potency, µM (top dose mostly 114 µM), without a hit: at the top dose activity change, negative = inhibition, most hits filed as inhibitors. 390,000 compounds, 4.4% hits. AID 504339; further: potency means the concentration at half of the fitted maximal effect; on the % scale 0 is the no-effect control and ±100 the full control effect; nearly all actives have a fitted effect of over 50% in size
G9a block – G9a (human) methyltransferase inhibition; 350,000 compounds, 8.8% hits; Potency, µM (top dose mostly 102 µM), for the others: at the top dose activity, negative = inhibition, actives largely listed as inhibitors; Q96KQ7; G9a H3K9 monomethylation, AlphaScreen, 2 h; further: potency means the concentration at half of the fitted maximal effect; on the % scale 0 is the no-effect control and ±100 the full control effect; nearly all actives have a fitted effect of over 75% in size
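Readings reflect AlphaScreen signal from monomethyl-H3K9 antibody detection. HMT at 20 nM; substrate b-H3K9 500 nM; cofactor SAM 20 uM; 2 h RT reaction; compounds tested as titrations in qHTS with 15 min preincubation.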
PLK1 PBD block – blocks phosphopeptide binding to human PLK1 polo-box domain; 360,000 compounds, 2.8% hits; Plk1 PBD binding of FITC phosphopeptide, fluorescence polarization; P53350; Potency, µM, for inactives: max response, negative = inhibition, hits mostly inhibitors; AID 720504; further: potency means the concentration at half of the fitted maximal effect; series mostly up to about 57 µM; on the % scale 0 is the no-effect control and ±100 the full control effect; nearly all actives have a fitted effect of over 65% in size
* = called active by the depositor; u = inconclusive; x = not tested or not shown; ! = a repeat was not active; [ ] = remark or other dose. Shown are actives, neighbours in structure and some others; about 12% of the full set was active somewhere. Unless noted, the call rests on the fitted dose curve; in most records, active means well fitted curve in the direction sought with a large enough effect; inconclusive means small, poorly fitted or top-dose-only effect, or another doubt; inactive means no such curve, though single readings can be large; an effect the other way counts as inactive or inconclusive.

SMILES	HP1b binding inh	PI5P4Ka inh	BAZ2B inh	JMJD2A Tudor	G9a block	PLK1 PBD block
Cc1nc2nc(SCc3c(F)cccc3Cl)nn2c(C)c1Cc1ccccc1	29.6%	x	2.2%	0.0%	13.8%[59 µM]	x
CN1CCC(N(C)S(=O)(=O)c2ccc(NC(=O)COc3cccc(Cl)c3)cc2)CC1	-2.4%	-1.3	2.9%	-22.3%	39.8µM*	-8.3%
Cc1c(Cc2ccccc2)c(=O)oc2cc(OCC(=O)N3CCC(C(=O)O)CC3)ccc12	18.8%	-7.7	-3.5%	-18.4%	-7.1%[12.7 µM]	-14.6%
Cc1ccc(S(=O)(=O)N2C[C@H]3[C@H]4C(=O)N(Cc5ccccc5)C(=O)[C@H]4CC(=O)[C@H]3[C@@H]2c2cccc3ccccc23)cc1	x	2.3	x	x	x	-3.5%
CCOc1ccc(CCNC(=O)c2cn(CC)c3ccc(S(=O)(=O)N4CCc5ccccc5C4)cc3c2=O)cc1OCC	7.5%	x	x	u	-21.9%[59 µM]	x
COc1ccc(-c2csc(Nc3ccccn3)n2)cc1OC	-24.6%	-1.0	44.7µM*	u	50.1µM*	-12.0%
COc1ccc(S(=O)(=O)NCC(c2ccc(N(C)C)cc2)N2CCc3ccccc32)cc1 (stereo not drawn)	u	x	u	22.4µM*	12.6µM*	x
COc1cc(/C=N/NC(=O)C23CC4CC(CC(C4)C2)C3)cc(Br)c1O	-14.9%	-18.0	-37.6%	-19.9%	u	-17.2%
Cc1ccccc1OCCCCCCN1CCNCC1	-4.0%	-4.8	x	-27.3%	x	-5.9%
COc1cccc2cc(C(=O)C3=C(O)C(=O)N(CCN4CCOCC4)C3c3cccs3)oc12 (stereo not drawn)	7.1%	-11.2	-7.9%	79.4µM*	17.3%[59 µM]	-15.6%
O=C(Cc1ccccc1F)Nc1cccc2cccnc12	42.2%	0.1	10.3%	10.7%	32.5%[59 µM]	-2.7%
NCCCNC(=O)c1ccc(/C=N/O)nc1	1.4%	11.0	22.4µM*	8.91µM*	2.82µM*	-9.2%
CCOc1cc(/C=C(\C#N)C(=O)Nc2cccc(C(=O)O)c2)ccc1OCc1ccccc1Cl	-24.6%	1.4	50.1µM*	56.2µM*	50.1µM*	21.2µM*
Cc1cc(C)c(S(=O)(=O)Nc2cccc(-c3cn4ccccc4n3)c2)c(C)c1	45.2%	x	-27.5%	5.01µM*	-36.3%[59 µM]	x
COc1ccc(NC(=O)CN(C)CC(=O)Nc2cccc(F)c2)cc1S(=O)(=O)N1CCCCC1	u	-3.7	x	2.82µM*	x	2.5%
COc1ccc(/C=C/C(=O)Nc2nc(C)cc(C)n2)cc1OC	u	-14.4	8.8%	50.1µM*	x	29.9µM*
O=c1cc(O)n(-c2ccccc2F)c(=S)[nH]1	-2.6%	x	-9.6%	-30.8%	50.1µM*	2.4%
CC12CCC(C(S(=O)(=O)Nc3ccccc3)C1=O)C2(C)C (stereo not drawn)	11.7%[57 µM]	-2.5	x	-7.6%	x	0.5%
CCO[C@H]1OC(C(=O)NCc2ccccc2)=C[C@@H](C(C)(C)C)[C@@H]1CCCO	44.8%	-2.3	x	-10.0%	x	-11.5%
Nc1ccc(OCCCc2c(N)nc(N)nc2N)cc1	1.4%	-16.8	-34.9%	56.2µM*	u	2.2%
C/C(=N/NC(=O)c1sc(NS(=O)(=O)c2ccccc2)nc1C)c1sc(N)nc1C	9.7%	-5.5	u	u	50.1µM*	-2.8%
O=C(COC(=O)c1cccc(C(F)(F)F)c1)NC(=O)NC1CCCC1	39.4%	3.8	x	-2.7%	x	-3.0%
CCN(CC)c1ccc(NC(=O)C(C)C)cc1	5.1%	x	-3.4%	u	11.2µM*	-5.7%
Cc1nc2c(C)cccc2cc1C(=O)N/N=C/c1ccc(C(=O)O)cc1	1.4%	10.2	u	-13.5%[11.4 µM]	x	29.9µM*
CCN(CC)S(=O)(=O)c1ccc(Cl)c(NC(=O)c2ccccc2C)c1	-3.9%	5.6	12.1%	-13.7%[11.4 µM]	15.3%[12.7 µM]	21.2µM*
SMILES	HP1b binding inh	PI5P4Ka inh	BAZ2B inh	JMJD2A Tudor	G9a block	PLK1 PBD block
C/C(=N\N1C(=O)c2ccccc2NC1c1ccco1)c1ccccc1O (stereo not drawn)	u	-0.1	70.8µM*	u	-45.0%	-6.7%
COc1ccc2c(c1)CCc1c(C(=O)Nc3ccccc3C(F)(F)F)noc1-2	58.0%	x	-0.9%	-15.4%	-49.8%[59 µM]	x
CCOC(=O)C1CCCN(C(=O)/C(=C/c2ccco2)NC(=O)c2ccccc2)C1 (stereo not drawn)	3.7%	5.4	-18.5%	-24.7%	39.8µM*	-4.5%
Cc1ccccc1CNC(=O)C1CCCN(c2nnc(-n3c(C)ccc3C)s2)C1 (stereo not drawn)	34.9%	x	-8.4%	-31.2%	3.6%[59 µM]	x
CCOC(=O)c1csc(N/N=C2\CCCc3ccccc32)n1	21.0%	-2.6	u	u	25.1µM*	u
Cc1ccc(NCc2nnc(SCC(=O)N(Cc3ccccc3)C(C)(C)C)o2)c(C)c1	-12.5%	x	u	u	-2.4%[12.7 µM]	-1.8%
COc1ccc(-c2ccc3ncnc(N(C)Cc4csc(C)n4)c3c2)cc1OC	x	x	x	-14.9%	x	x
CC(OC(=O)c1cccc(N2C(=O)c3ccccc3C2=O)c1)C(=O)Nc1ccc(N(C)C)cc1 (stereo not drawn)	7.3%	6.5	u	-12.4%	16.3%[59 µM]	-1.1%
COc1ccc(OC)c(NC(=O)COC(=O)CC2CCCCC2)c1	47.9%	11.3	x	9.0%	x	4.9%
CCc1nccn1CCC(=O)N1CCCC(N2CCN(c3cccc(Cl)c3)CC2)C1 (stereo not drawn)	10.0%	2.0	-8.0%	-16.0%	28.1%	0.1%
CCOC(=O)N1CCN(C(=O)c2ccc3c(c2)N(Cc2ccccc2F)C(=O)c2ccccc2S3=O)CC1 (stereo not drawn)	22.1%	x	-16.5%	-12.1%	3.4%[59 µM]	x
O=[N+]([O-])c1ccc(CSc2nnc(Cc3ccccc3)n2-c2ccc(F)cc2)cc1	3.0%	19.7	u	-34.5%	-12.9%[59 µM]	-3.4%
O=S(=O)(NCCNC/C=C/c1ccc(Br)cc1)c1cccc2cnccc12	x	x	x	x	50.1µM*!	x
C/C(=N\Nc1nc(-c2ccccc2)cs1)c1cccs1	-30.6%	-19.5	39.8µM*	u	5.01µM*	-23.4%
CCSc1nnc(-c2sc3nnc(-c4ccccc4)c(-c4ccccc4)c3c2N)o1	177.1%	-2.8	53.5%	59.1%	x	15µM*
Cc1noc(C)c1-c1ccc2ncnc(NCc3ccc(Br)cc3)c2c1	x	x	x	-28.3%	x	x
COc1cc(CNn2c(C)n[nH]c2=S)cc(Cl)c1OCc1ccc(F)cc1	15.2%	x	u	-21.5%	u	-6.6%
Cc1ccc(C)c(CN2C(=O)c3ccccc3S(=O)c3ccc(C(=O)N(C)Cc4ccccc4)cc32)c1 (stereo not drawn)	17.7%	x	-21.9%	-23.9%	-7.6%[59 µM]	x
COc1ccc(CN2CCN(C(=O)c3ccco3)CC2)cc1OCc1ccccc1	u	1.3	56.2µM*	u	11.2µM*	-7.8%
O=S(=O)(/C(=C/c1ccc(C(F)(F)F)cc1)c1nc2ccccc2[nH]1)c1ccccc1	-12.1%	-6.1	-30.3%	79.4µM*	6.4%[59 µM]	0.0%
Cc1c(N2C(=O)/C(=C/c3ccccc3)SC2=S)c(=O)n(-c2ccccc2)n1C	-5.9%	-0.3	-36.6%	-22.4%	21.3%[0.501 µM]	-10.1%
CC(NS(=O)(=O)c1ccc2ccccc2c1)c1ccccn1 (stereo not drawn)	28.2%	5.5	x	50.1µM*	x	4.9%
CCOC(=O)COc1ccc(C)cc1C(=O)c1ccn2nc(-c3ccc(C)cc3)cc2n1	25.8%	x	-11.0%	0.4%	20.1%[59 µM]	x
